{"source": "PubChem BioAssay (NCATS)", "note": "Active and inactive are the calls of the source. The call rests on the fitted dose curve; in most records, active means well fitted inhibition curve with a large enough effect; inconclusive means small, poorly fitted or top-dose-only effect; inactive means flat fitted curve, though single readings scatter.", "data": [{"target": "Luciferin 4-monooxygenase (Photinus pyralis) (UniProt P08659)", "assay": "Primary firefly luciferase (FLuc) qHTS assay for identification of artifact compounds. (AID 1845220); further: nearly all actives have a fitted effect of over 60% in size", "conditions": "purified firefly luciferase, luminescence, 5 min; series mostly up to 54.1 µM; activity change, negative = inhibition: at the top concentration", "description": "PI: Alexander Tropsha Ph.D.\nUNC Eshelman School of Pharmacy\nUniversity of North Carolina, Chapel Hill, North Carolina\nHits from high-throughput screening (HTS) of chemical libraries are often false positives due to their interference with the assay detection technology. In response to this problem, we generated the largest publicly available library of chemical liabilities and developed a free webtool to predict HTS artifacts, both of which are described herein. More specifically, we generated, curated, and integrated HTS datasets for thiol reactivity, redox activity, and luciferase (firefly and nano) activity. Using these curated datasets, we developed and validated several Quantitative Structure-Interference Relationship (QSIR) models to predict nuisance behavior. […] These models were employed for virtual profiling of the National Center for Advancing Translational Science's (NCATS) in-house library, and 256 compounds for each assay were selected for the experimental validation of nuisance behavior. The BA for these external predictions ranged from 58 to 78% for compounds within the applicability domains of the models. […] The models developed in this study, along with aggregation models previously developed by our group (SCAM Detective) were implemented in \"Liability Predictor,\" an online tool which may be used as part of chemical library design or for triaging HTS hits. Both the models and the curated datasets are publicly available at https://liability.mml.unc.edu/.\nSEQUENCE No. (e.g., 1, 2, 3, etc.); […] (e.g., Cells, Incubation, Reagent, etc.); VALUE; DESCRIPTION.\n1; Reagent; 3 uL; Luciferase substrate mixture.\n2; Compounds and control; 16 nL; Kalypsis pin tool (Wako USA) equipped with a 1536-well pin head.\n4; Reagent; 1 uL; Luciferase enzyme.\n6; Detection; Luminescence, ViewLux microplate reader.\nNOTES (numbers refer to Sequence numbers above)\n1. 3 uL of luciferase substrate mixture containing D-luciferin and ATP (final concentrations of 10 uM and 10 uM, respectively) in assay buffer (10 mM Mg-acetate, 0.01% Tween-20, 0.05% bovine serum albumin, 50 mM Tris acetate, pH 7.6) was dispensed into all wells of a 1536-well assay plate (solid-bottom white plate; Greiner Bio One, Monroe, NC).\n2. A Wako Pin-tool (Wako Automation, Richmond, VA) was used to transfer 16 nL of compounds (consisting of 7-plates in qHTS format, final concentration range 18.3 nM to 114 uM) or control PTC124 (final concentration range 1.22 nM to 40 uM).\n3. 15 min. incubation at room temperature protected from light.\n4. 1 uL of luciferase enzyme (final concentration 10 nM, Photinus pyralis luciferase) or buffer was dispensed for a final assay volume of 4 uL.\n5. Plates were centrifuged (121xg, 15 seconds) and incubated for 5 minutes.\n6. Samples were read for luminescence on a ViewLux CCD imager (PerkinElmer). Data were normalized to no-enzyme (0% activity) and no-inhibitor (DMSO; 100%) controls and the resulting percent inhibition data were fitted to a 4-parameter Hill equation using NCATS in-house software.", "values": [{"smiles": "CC1OC(O[C@@H]2[C@@H](O)[C@H](OC(=O)[C@]34CCC(C)(C)C[C@H]3C3=CCC5[C@@]6(C)CC[C@H](O[C@@H]7O[C@H](C(=O)O)[C@@H](O)[C@H](O[C@@H]8OC[C@@H](O)[C@H](O)[C@H]8O)[C@H]7O[C@@H]7O[C@H](CO)[C@H](O)[C@H](O)[C@H]7O)[C@@](C)(C=O)C6CC[C@@]5(C)[C@]3(C)C[C@H]4O)O[C@H](C)[C@@H]2OC2OC(C)C(OC3OCC(O)C(O)C3O)C(O)C2O)C(O)C(O)C1O", "note": "(stereo not given in full)", "activity change, negative = inhibition": "1.64% [at 11.6 µM] (inactive)"}, {"smiles": "C=C1CCC2C(C)(C)CCC[C@]2(C)[C@H]1CC/C(C)=C/C(=O)O", "note": "(stereo not given in full)", "activity change, negative = inhibition": "3.48% (inactive)"}, {"smiles": "C=C1CC/C=C(/CO)C(=O)C[C@@H]2[C@@H]1C[C@@]2(C)COC(C)=O", "activity change, negative = inhibition": "-3.05% (inactive)"}, {"smiles": "C/C=C(\\C)C(=O)O[C@H]1C=CC(=O)O[C@H]1/C=C/[C@H](O)[C@@H](C)O", "activity change, negative = inhibition": "-0.348% (inactive)"}, {"smiles": "C/C=C1/CC2C(=O)Nc3cc(O)c(OC)cc3C(=O)N2C1", "note": "(stereo not given)", "activity change, negative = inhibition": "0.483% (inactive)"}, {"smiles": "COC(=O)C(CC1CCCC1)c1ccc(S(C)(=O)=O)cc1", "note": "(stereo not given)", "activity change, negative = inhibition": "1.05% (inactive)"}, {"smiles": "Cc1cn2cc(CC(=O)N3CCC4(CC3)CN(Cc3ccc(-n5nccn5)cc3Cl)C4)nc2s1", "outcome": "inactive"}, {"smiles": "COc1c(O[C@@H]2O[C@H](CO)[C@@H](O)[C@H](O)[C@H]2O)c(CCC(=O)O)cc2ccoc12", "activity change, negative = inhibition": "-1.76% (inactive)"}, {"smiles": "C=C1C(OC(C)=O)[C@@]23CCC4[C@](C)(C(=O)O)CCC[C@@]4(C)[C@]2(O)CC[C@H]1C3", "note": "(stereo not given in full)", "activity change, negative = inhibition": "-12.6% (inactive)"}, {"smiles": "COC(=O)[C@@H](NC(=O)[C@H](CC(C)C)NC(=O)N(Cc1ccccc1)C[C@@H](O)[C@H](Cc1ccccc1)NC(=O)OC(C)(C)C)C(C)C", "outcome": "inactive [at 11.6 µM]"}, {"smiles": "CC(=O)OC1C(C)C2C(OC3OC(CO)C(O)C(O)C3O)OC=C(C(=O)O)C2C1OC(=O)c1ccccc1", "note": "(stereo not given)", "activity change, negative = inhibition": "1.62% [at 25.7 µM] (inactive)"}, {"smiles": "C=CC(C)(O)C1CC2C3(C)CCCC(C)(C)C3C(O)C(O)C2(C)O1", "note": "(stereo not given)", "activity change, negative = inhibition": "-2.28% (inactive)"}, {"smiles": "COC(=O)c1c(CC=C(C)C)c(OC2OC(CO)C(O)C(O)C2O)c2ccccc2c1OC1OC(CO)C(O)C(O)C1O", "note": "(stereo not given)", "outcome": "inactive [at 25.7 µM]"}, {"smiles": "CC(C)=CCC(O)[C@](C)(O)C1[C@H](O)C[C@@]2(C)C3CC=C4C(C[C@H](O)[C@@H](O[C@@H]5O[C@H](CO)[C@@H](O)[C@H](O)[C@H]5O)C4(C)C)[C@]3(C)C(=O)C[C@]12C", "note": "(stereo not given in full)", "outcome": "inactive [at 25.7 µM]"}, {"smiles": "COc1cc(Nc2nc3c(s2)CCCC3c2ccccc2)ccc1-n1cnc(C)c1", "note": "(stereo not given)", "outcome": "inactive [at 11.6 µM]"}, {"smiles": "O=C(/C=C/c1ccc(O)cc1)OC[C@H]1O[C@@H](O/C(=C\\c2ccccc2)C(=O)O)[C@H](O)[C@@H](O)[C@@H]1O", "activity change, negative = inhibition": "0.337% [at 25.7 µM] (inactive)"}, {"smiles": "CC1=C(C(=O)OC2OC(COC3OC(CO)C(O)C(O)C3O)C(O)C(O)C2O)C(C)(C)CCC1", "note": "(stereo not given)", "activity change, negative = inhibition": "-2.54% [at 25.7 µM] (inactive)"}, {"smiles": "COc1cc2c(cc1O)C(c1ccc(O)cc1)C(C)C(C)C2", "note": "(stereo not given)", "activity change, negative = inhibition": "-12.4% (inactive)"}, {"smiles": "CC(C)(O)c1ccc2c(c1)C(=O)C[C@H]1[C@](C)(C(=O)O)CCC[C@]21C", "activity change, negative = inhibition": "-2.3% (inactive)"}, {"smiles": "C=CC(C)(CCC=C(C)C)O[C@@H]1O[C@H](CO)[C@@H](O)[C@H](O)[C@H]1O", "note": "(stereo not given in full)", "activity change, negative = inhibition": "3.33% (inactive)"}, {"smiles": "CC1(C)Oc2ncnc(N)c2N=C1c1ccc(C2CCC(CC(=O)O)CC2)cc1", "note": "(stereo not given)", "activity change, negative = inhibition": "-8.9% (inactive)"}, {"smiles": "CC(=O)N[C@H](Cc1c[nH]c2ccccc12)C(=O)OCc1cc(C(F)(F)F)cc(C(F)(F)F)c1", "outcome": "inactive"}, {"smiles": "CC1=CC[C@@]2(C)CC[C@@](O)(C(C)C)[C@@H]2[C@@H](O)C1", "activity change, negative = inhibition": "4.52% (inactive)"}, {"smiles": "CC1CCC2C(C)(C)C(O)C(O)CC2(C)C12Cc1c(O)cc(CO)c(C=O)c1O2", "note": "(stereo not given)", "activity change, negative = inhibition": "-0.333% [at 25.7 µM] (inactive)"}, {"smiles": "CC1=C2CC(O)(C(C)(C)O)C(O[C@@H]3O[C@H](CO)[C@@H](O)[C@H](O)[C@H]3O)CC(C)C2CC1=O", "note": "(stereo not given in full)", "activity change, negative = inhibition": "-1.63% [at 25.7 µM] (inactive)"}, {"smiles": "Nc1ncnc2c1ncn2[C@H]1O[C@@H](C(=O)N2CCN(CC(=O)Nc3cccc4c3CNC4=O)CC2)[C@H](O)[C@@H]1O", "activity change, negative = inhibition": "1.43% (inactive)"}, {"smiles": "O=C(OCC1OC(Oc2ccc(O)cc2COC(=O)C2(O)C(O)CCC(=O)C2OC(=O)C2C=CCC2)C(OC(=O)C2C=CCC2)C(O)C1O)C1C=CCC1", "note": "(stereo not given)", "outcome": "inactive [at 25.7 µM]"}, {"smiles": "C/C=C/C=C/C=C/C(=O)O[C@@H]1C=C(CO)[C@](O)(CO)[C@@]2(C)CCCC(C)(C)[C@H]12", "outcome": "inactive"}, {"smiles": "CC1=C2C3OC(=O)C(C)C3(O)CCC2(C)CCC1", "note": "(stereo not given)", "activity change, negative = inhibition": "0.118% (inactive)"}, {"smiles": "CC1(O)CC(O)C2C(C(=O)O)=COC(OC3OC(CO)C(O)C(O)C3OC(=O)/C=C/c3ccc(O)cc3)C21", "note": "(stereo not given)", "outcome": "inactive [at 25.7 µM]"}, {"smiles": "C=C1C(OC(C)=O)C(=O)C2C(C)(C)C(O)CCC2(C)C1CC(OC(C)=O)/C(C)=C/COC(C)=O", "note": "(stereo not given)", "activity change, negative = inhibition": "-7.16% [at 25.7 µM] (inactive)"}, {"smiles": "O=C(/C=C/c1ccc(O)cc1)OC[C@H]1O[C@H](O[C@@]2(CO)O[C@@H](CO)[C@H](O)[C@H]2O)[C@H](O)[C@@H](O)[C@@H]1O", "activity change, negative = inhibition": "0.102% [at 25.7 µM] (inactive)"}, {"smiles": "C[C@]12CC/C(=N\\OCC(=O)O)C=C1CC[C@@H]1[C@@H]2[C@@H](O)C[C@@]2(C)[C@H]1CC[C@]2(O)C(=O)CO", "activity change, negative = inhibition": "-3.93% (inactive)"}, {"smiles": "CC(=O)O[C@@H]1[C@H](O[C@@H]2OC[C@](O)(CO)[C@H]2O)[C@@H](O[C@@H]2O[C@@H](C)[C@H](O)[C@@H](O[C@@H]3O[C@H](CO)[C@@H](O)[C@H](O)[C@H]3O)[C@H]2O)[C@H](OC(=O)[C@]23CCC(C)(C)C[C@H]2C2=CCC4[C@@]5(C)C[C@H](O)[C@H](O[C@@H]6O[C@H](C(=O)O)[C@@H](O)[C@H](O)[C@H]6O)[C@@](C)(C(=O)O)C5CC[C@@]4(C)[C@]2(C)CC3)O[C@@H]1C", "note": "(stereo not given in full)", "outcome": "inactive [at 11.6 µM]"}, {"smiles": "CCCC(C(=O)O)c1c(C)nc2ccc(Cl)cc2c1-c1ccccc1", "note": "(stereo not given)", "activity change, negative = inhibition": "-2.85% (inactive)"}, {"smiles": "C=C1[C@H]2CCC3[C@]4(C)CCC[C@@](C)(C(=O)O)C4CC[C@]3(C2)[C@H]1OC(C)=O", "note": "(stereo not given in full)", "activity change, negative = inhibition": "0.701% (inactive)"}, {"smiles": "CC(C)(O)/C=C/C(=O)[C@](C)(O)[C@H]1[C@H](O)C[C@@]2(C)[C@@H]3CC=C4[C@@H](C=C(O[C@@H]5O[C@H](CO)[C@@H](O)[C@H](O)[C@H]5O)C(=O)C4(C)C)[C@]3(C)C(=O)C[C@]12C", "outcome": "inactive [at 25.7 µM]"}, {"smiles": "CC(C)(O)C(O)C(=O)OCc1ccc(O[C@@H]2O[C@H](CO)[C@@H](O)[C@H](O)[C@H]2O)cc1", "note": "(stereo not given in full)", "activity change, negative = inhibition": "3.81% [at 25.7 µM] (inactive)"}, {"smiles": "O=C(O)CCc1cccc(O)c1O[C@@H]1O[C@H](CO)[C@@H](O)[C@H](O)[C@H]1O", "outcome": "inactive"}, {"smiles": "NC[C@@H]1O[C@@H](O[C@@H]2[C@@H](O[C@@H]3O[C@H](CO)[C@@H](O)[C@H]3O)[C@H](O)[C@@H](N)C[C@H]2N)[C@@H](N)[C@H](O)[C@H]1O", "outcome": "inactive [at 11.6 µM]"}]}]}
